Experiment [1] in a line: qHTS assay to identify small molecule agonists of the sonic hedgehog signaling (Shh) pathway (AID 1259368).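 Further: NIH/3T3-derived 3T3Gli1-Luc cells carrying a stable Gli1-driven firefly luciferase reporter; series mostly up to about 92 µM; nearly all actives have a fitted effect of over 15% in size.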 The method in brief: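 Luminescence was read after 30 min at room temperature with luciferase reagent. Before that, 3T3Gli1-Luc cells (NIH/3T3 clone, stable Gli1-Luc reporter; 2,000/well) were exposed to compounds for 24 hr at 37C, 5% CO2, compounds being added 4 hr post-plating.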
For orientation: In qHTS, concentration-response curves come from the screen itself.

Experiment [2] can be described thus: qHTS assay to identify small molecule antagonists of the sonic hedgehog signaling (Shh) pathway (AID 1259369). Further: nearly all actives have a fitted effect of over 45% in size. Further: potency means the concentration at half of the fitted maximal effect. The method in brief:
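Antagonist mode: compound added to 3T3 Gli1-Luc cells followed by conditioned-medium stimulation, 24 h at 37 C, 5% CO2. Inhibition taken as loss of Gli1-driven luciferase luminescence.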

For experiment [3], the target named is Estrogen receptor beta (Homo sapiens) (UniProt Q92731). As to the kind of experiment: qHTS assay to identify small molecule agonists of the estrogen receptor beta (ER-beta) signaling pathway (AID 1259377; active means well fitted activation curve with a large enough effect in the signal ratio in the repeat runs, not every such curve was filed as active; the % refers to the signal ratio). The method in brief:
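Ratiometric beta-lactamase FRET read-out came after 2 h substrate loading at room temperature. It followed 16 h compound treatment at 37C of GripTite HEK293T cells carrying a UAS-bla reporter, plated in 2% charcoal-stripped FBS medium.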

The target is the same in experiment [4]. As to the kind of experiment: qHTS assay to identify small molecule antagonists of the estrogen receptor beta (ER-beta) signaling pathway (AID 1259378; active means well fitted inhibition curve with a large enough effect in the signal ratio in the repeat runs, not every such curve was filed as active; the % refers to the signal ratio). The method in brief:
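Antagonist mode: compounds added to beta-lactamase reporter HEK293T ER-beta-UAS cells stimulated with E2 (1nM final), 16 hr at 37C. LiveBLAzer B/G FRET substrate, 2 hours room temperature, fluorescence read-out.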

Experiment [5] is described as follows: qHTS assay to identify small molecule agonists of the androgen receptor (AR) signaling pathway in the presence of an antagonist - cell viability counter screen (AID 1259379; active means well fitted curve in the direction sought with a large enough effect in the repeat runs; an effect the other way counts as inactive or inconclusive;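 further: MDA-kb2 human breast cancer cells carrying an MMTV luciferase reporter; series mostly up to about 92 µM; nearly all actives have a fitted effect of over 25% in size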). The method in brief:
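Cytotoxicity counter-screen run in the same wells as the nilutamide-challenged (3.0 µM final) AR agonist assay in MDA-kb2 cells. Compounds tested at 15 concentrations for 16 h, 37 °C without CO2; CellTiter-Fluor fluorescence read.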

Experiment [6] is described as follows: qHTS assay to identify small molecule agonists of the estrogen receptor beta (ER-beta) signaling pathway - cell viability counter screen (AID 1259380; active means well fitted curve in the direction sought with a large enough effect in the repeat runs; an effect the other way counts as inactive or inconclusive; further: nearly all actives have a fitted effect of over 30% in size). The essentials: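 Cell viability counter screen: CellTiter-Glo luminescence (30 min, room temperature) measured in the same wells as the beta-lactamase readout, after 16 hr compound exposure at 37C of ER-beta-bla HEK293T cells in 2% charcoal-stripped FBS medium.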

The target of experiment [7] is Androgen receptor (Homo sapiens) (UniProt P10275). As to the kind of experiment: qHTS assay to identify small molecule agonists of the androgen receptor (AR) signaling pathway in the presence of an antagonist (AID 1259381). Further: nearly all actives have a fitted effect of over 15% in size. The method in brief:
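Agonist-mode confirmation run against 3.0 uM final nilutamide: compounds titrated at 15 concentrations onto MDA-kb2 MMTV-luciferase reporter cells. Luminescence measured with ONE-Glo following 16 hr incubation, 37C, 0% CO2.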

Experiment [8] can be described thus: qHTS assay to identify small molecule antagonists of the estrogen receptor beta (ER-beta) signaling pathway - cell viability counter screen (AID 1259382; active means well fitted curve in the direction sought with a large enough effect in the repeat runs; an effect the other way counts as inactive or inconclusive;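 further: HEK293T cells carrying ER-beta-UAS-bla reporter stimulated with estradiol; series mostly up to about 92 µM; nearly all actives have a fitted effect of over 55% in size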). The essentials:
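Cytotoxicity was measured in the same wells by CellTiter-Glo luminescence after 30 min at room temperature. Cells were ER-beta-bla HEK293T in charcoal-stripped serum, given compound together with 1 nM E2 and incubated 16 h at 37C.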

Experiment [9] can be described thus: qHTS assay to identify small molecule agonists or antagonists of the thyroid stimulating hormone receptor (TSHR) signaling pathway - wild type cell line counter screen (AID 1259384). The essentials:
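Counter screen in untransfected Hek293: compounds (15-point titration, triplicate) plus phosphodiesterase inhibitor Ro20-1724 added after 18 h plating; 30 min RT. Intracellular cAMP via competitive d2/cryptate immunoassay, 1 h incubation.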

Experiment [10] has as its target Estrogen receptor (Homo sapiens) (UniProt P03372). As to the kind of experiment: qHTS assay to identify small molecule agonists of the estrogen receptor alpha (ER-alpha) signaling pathway in the presence of an antagonist (AID 1259383). Further: top concentration of the series differs between compounds; nearly all actives have a fitted effect of over 15% in size. The essentials:
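Agonist-mode confirmation run in the presence of 10.0nM (final) ICI-182,780 antagonist. The reporter was ERE-driven luciferase in VM7Luc4E2 cells, grown in charcoal-stripped serum. Cells were exposed to 15-concentration compound series for 22hr, then ONE-Glo luminescence was read.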

Values joined by “and” are separate entries in the source; they are usually repeats but may differ in a detail not shown here. Identical values can stand only once. Records with an inconclusive call do not appear. The source holds several records for some structures; these can differ, active in one and inactive in another. Active and inactive are the calls of the source. Unless noted, the call rests on the fitted dose curve.

Sequence of Androgen receptor (Homo sapiens) (P10275 whole entry, looked up): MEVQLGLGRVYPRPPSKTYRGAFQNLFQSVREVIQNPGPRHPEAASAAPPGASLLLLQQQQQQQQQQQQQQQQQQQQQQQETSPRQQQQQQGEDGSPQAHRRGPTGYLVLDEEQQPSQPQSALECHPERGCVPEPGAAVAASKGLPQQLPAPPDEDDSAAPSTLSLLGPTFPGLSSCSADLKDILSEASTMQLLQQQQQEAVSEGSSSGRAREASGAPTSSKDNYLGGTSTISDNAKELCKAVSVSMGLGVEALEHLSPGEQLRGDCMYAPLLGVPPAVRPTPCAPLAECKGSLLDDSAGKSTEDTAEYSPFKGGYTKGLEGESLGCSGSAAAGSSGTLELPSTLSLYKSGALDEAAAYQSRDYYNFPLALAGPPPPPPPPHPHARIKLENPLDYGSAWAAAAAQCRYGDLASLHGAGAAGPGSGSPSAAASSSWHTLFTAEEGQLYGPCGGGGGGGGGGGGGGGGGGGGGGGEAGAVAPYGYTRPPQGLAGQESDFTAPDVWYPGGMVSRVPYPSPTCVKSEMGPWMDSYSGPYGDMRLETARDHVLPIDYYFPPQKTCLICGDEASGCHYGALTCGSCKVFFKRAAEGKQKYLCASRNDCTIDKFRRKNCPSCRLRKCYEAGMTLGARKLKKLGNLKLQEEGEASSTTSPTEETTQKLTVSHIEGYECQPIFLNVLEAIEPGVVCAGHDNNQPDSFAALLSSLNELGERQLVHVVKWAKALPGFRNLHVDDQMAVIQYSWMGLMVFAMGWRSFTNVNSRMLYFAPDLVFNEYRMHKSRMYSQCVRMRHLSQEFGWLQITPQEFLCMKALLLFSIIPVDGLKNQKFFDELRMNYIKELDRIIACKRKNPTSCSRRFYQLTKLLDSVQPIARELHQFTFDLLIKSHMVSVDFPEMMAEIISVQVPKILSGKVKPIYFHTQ
Sequence of Estrogen receptor beta (Homo sapiens) (Q92731 whole entry, looked up): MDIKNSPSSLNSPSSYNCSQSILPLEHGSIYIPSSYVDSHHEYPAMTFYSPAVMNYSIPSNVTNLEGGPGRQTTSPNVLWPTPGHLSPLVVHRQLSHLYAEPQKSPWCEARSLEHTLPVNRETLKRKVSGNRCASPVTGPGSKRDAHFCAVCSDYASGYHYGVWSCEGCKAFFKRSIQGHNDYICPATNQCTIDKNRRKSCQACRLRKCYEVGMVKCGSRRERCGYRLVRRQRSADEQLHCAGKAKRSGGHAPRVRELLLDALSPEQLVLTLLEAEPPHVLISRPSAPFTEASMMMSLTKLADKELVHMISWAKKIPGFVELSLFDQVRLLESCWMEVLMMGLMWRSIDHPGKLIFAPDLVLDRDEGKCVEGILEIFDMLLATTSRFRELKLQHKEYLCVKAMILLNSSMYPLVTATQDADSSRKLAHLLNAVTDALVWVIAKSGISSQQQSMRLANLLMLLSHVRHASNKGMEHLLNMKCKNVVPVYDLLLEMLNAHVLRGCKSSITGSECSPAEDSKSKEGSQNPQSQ
Sequence of Estrogen receptor (Homo sapiens) (P03372 whole entry, looked up): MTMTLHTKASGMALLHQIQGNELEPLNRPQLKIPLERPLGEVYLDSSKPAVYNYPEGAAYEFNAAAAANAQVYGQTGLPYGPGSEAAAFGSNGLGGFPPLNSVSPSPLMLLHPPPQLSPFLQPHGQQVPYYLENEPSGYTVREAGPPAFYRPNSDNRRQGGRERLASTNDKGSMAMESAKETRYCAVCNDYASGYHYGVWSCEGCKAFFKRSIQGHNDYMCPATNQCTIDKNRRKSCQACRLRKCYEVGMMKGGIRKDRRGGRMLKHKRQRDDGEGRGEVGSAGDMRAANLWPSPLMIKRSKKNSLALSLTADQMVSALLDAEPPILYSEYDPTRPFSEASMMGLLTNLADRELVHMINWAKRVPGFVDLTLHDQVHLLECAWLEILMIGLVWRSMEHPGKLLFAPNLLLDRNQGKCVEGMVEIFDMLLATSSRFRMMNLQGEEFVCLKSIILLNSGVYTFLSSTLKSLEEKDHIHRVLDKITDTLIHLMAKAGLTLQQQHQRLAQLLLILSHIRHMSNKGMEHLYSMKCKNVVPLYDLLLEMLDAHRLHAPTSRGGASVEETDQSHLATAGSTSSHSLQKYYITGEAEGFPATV

With `CC(O)COc1ccccc1` (configuration not stated), the call in experiment [1], in experiment [3] and in experiment [7] was inactive. Besides, the Potency entry in experiment [2], in [4], in experiment [5], in experiment [6], in experiment [8] and in experiment [9] was “inactive” each time.

As to `C[C@]12C=CC(=O)C=C1CC[C@@H]1[C@@H]2C(=O)C[C@@]2(C)[C@H]1CC[C@]2(O)C(=O)CO`, the outcome in experiment [1] and in experiment [3] was inactive. Besides, the Potency result in experiment [2], in experiment [4], in [5], in experiment [6], in experiment [8] and in experiment [10] was “inactive” in each case. For the same compound, in experiment [9], the Potency entry was “inactive”.

`COc1ccc(C(=O)c2ccccc2)c(O)c1`: the result in [1], in experiment [3] and in experiment [7] was inactive. Moreover, the Potency entry in experiment [2], in experiment [4], in experiment [5], in experiment [6], in experiment [8] and in [10] was “inactive” in each case. In experiment [9], the Potency entry was “inactive”.

Regarding `O=C(O)CCCCC1CCSS1` (configuration not stated), the call in experiment [1] and in experiment [3] was inactive. The Potency result in experiment [2], in experiment [4], in [5], in experiment [6], in experiment [8] and in experiment [10] was “inactive” in each case. The Potency entry in experiment [9] was “inactive”.

As to `CCn1cc(C(=O)O)c(=O)c2ccc(C)nc21`, the outcome in [1] and in [3] was inactive. Also, the Potency result in experiment [2], in experiment [4], in experiment [5], in experiment [6], in [8] and in [10] was “inactive” throughout. For the same compound, the Potency entry in [9] was “inactive”.

Turning to `COc1cc(C=O)ccc1O`, the call in experiment [1], in experiment [3] and in [7] was inactive. The Potency entry in experiment [2], in experiment [4], in experiment [5], in experiment [6], in [8] and in experiment [10] was “inactive” in each case. For the same compound, in [9], the Potency result was “inactive”.

Consider `CCCCOC(=O)CCCCCCCCC(=O)OCCCC`, for which the compound was called inactive in experiment [1] and in experiment [3]. The Potency result in experiment [2], in experiment [4], in [5], in [6], in [8] and in experiment [10] was “inactive” each time. Moreover, in experiment [9], the Potency result is “inactive”.

As for `c1ccc2[nH]c(-c3cscn3)nc2c1`, the compound was called inactive in experiment [1], in experiment [3] and in experiment [7]. In addition, the Potency entry in experiment [2], in experiment [4], in [5], in experiment [6], in [8] and in experiment [10] was “inactive” each time. For the same compound, the Potency result in [9] is “inactive”.

For the compound `Cc1cnc(NC(=O)C2=C(O)c3ccccc3S(=O)(=O)N2C)s1`, the compound was classed as inactive in [1] and in experiment [3]. Besides, the Potency entry in experiment [2], in experiment [4], in experiment [5], in [6], in [8] and in experiment [10] was “inactive” each time.

As for `NC(=O)N1c2ccccc2C=Cc2ccccc21`, the compound was classed as inactive in experiment [1] and in experiment [3]. Further, the Potency entry in [2], in [4], in experiment [5], in experiment [6], in experiment [8] and in [10] was “inactive” in each case.

With `CCCCCCCC(=O)OCC(O)CO` (configuration not stated), the outcome in [1] and in [3] was inactive. In addition, the Potency result in [2], in [4], in experiment [5], in [6], in experiment [8] and in experiment [9] was “inactive” throughout.

On to `C=C(C)OC(C)=O`, for which the compound was classed as inactive in experiment [1] and in [3]. Also, the Potency entry in experiment [2], in experiment [4], in [5], in experiment [6], in [8] and in [10] was “inactive” each time. Besides, in experiment [9], the Potency entry was “inactive”.

`COC1=CC(=O)C[C@@H](C)[C@]12Oc1c(Cl)c(OC)cc(OC)c1C2=O`: the outcome in experiment [1] and in experiment [3] was inactive. Moreover, the Potency in [2] is 4.29 µM (active) and 13.7 µM (active). For the same compound, the Potency result in experiment [4], in [5], in experiment [6], in experiment [8], in experiment [10] and in experiment [9] was “inactive” throughout.

As for `CN/C(=C\[N+](=O)[O-])NCCSCc1ccc(CN(C)C)o1`, the result in [1] and in experiment [3] was inactive. Besides, the Potency entry in [2], in experiment [4], in [5], in [6], in experiment [8] and in [10] was “inactive” in each case. For the same compound, the Potency entry in experiment [9] was “inactive”.

On to `Cc1c(N(C)CS(=O)(=O)O)c(=O)n(-c2ccccc2)n1C`, for which the compound was called inactive in [1] and in experiment [3]. Further, the Potency entry in experiment [2], in [4], in experiment [5], in experiment [6], in experiment [8] and in [9] was “inactive” in each case.

On to `C1CNCCN1`, for which the call in experiment [1] and in experiment [3] was inactive. Further, in experiment [2], the Potency is 5.61 µM (active) and inactive. Moreover, the Potency result in experiment [4], in [5], in experiment [6], in experiment [8], in experiment [10] and in experiment [9] was “inactive” throughout.

For `C=CC(=O)NC(C)(C)CS(=O)(=O)O`, the call in experiment [1] and in experiment [3] was inactive. The Potency result in experiment [2], in experiment [4], in [5], in experiment [6], in experiment [8] and in experiment [10] was “inactive” in each case. Besides, the Potency result in experiment [9] is “inactive”.

For `N[C@@H](Cc1c[nH]c2ccccc12)C(=O)O`, the call in experiment [1] and in experiment [3] was inactive. Also, the Potency result in experiment [2], in [4], in [5], in experiment [6], in [8] and in experiment [9] was “inactive” throughout.

Regarding `OCCCc1ccccc1`, the outcome in experiment [1] and in experiment [3] was inactive. In addition, the Potency result in experiment [2], in [4], in experiment [5], in experiment [6], in [8] and in [10] was “inactive” each time. Moreover, the Potency entry in experiment [9] is “inactive”.

`CCCCNC(=O)NS(=O)(=O)c1ccc(N)cc1`: the call in experiment [1] and in [3] was inactive. Besides, the Potency entry in experiment [2], in experiment [4], in experiment [5], in experiment [6], in [8] and in experiment [9] was “inactive” throughout.

The record behind these values is PubChem BioAssay (Tox21).
